Test results taken from ChEMBL document CHEMBL3433997, “St. Jude Leishmania screening dataset” (2016).

Columns and labels:
Assay type in all cases: functional
[1] = molecular target: Solute carrier family 2, facilitated glucose transporter member 1 (Homo sapiens) (UniProt P11166); assay: ST_JUDE_LEISH: Cytotoxicity at 2uM final concentration against transgenic Leishmania Mexicana promastigotes LmGLUT1 that are glucose transport deficient and complemented with the human glucose transporter GLUT1. Activity is measured by DNA content using SYBR green in vitro
Chain of Solute carrier family 2, facilitated glucose transporter member 1 (Homo sapiens) (P11166 whole entry): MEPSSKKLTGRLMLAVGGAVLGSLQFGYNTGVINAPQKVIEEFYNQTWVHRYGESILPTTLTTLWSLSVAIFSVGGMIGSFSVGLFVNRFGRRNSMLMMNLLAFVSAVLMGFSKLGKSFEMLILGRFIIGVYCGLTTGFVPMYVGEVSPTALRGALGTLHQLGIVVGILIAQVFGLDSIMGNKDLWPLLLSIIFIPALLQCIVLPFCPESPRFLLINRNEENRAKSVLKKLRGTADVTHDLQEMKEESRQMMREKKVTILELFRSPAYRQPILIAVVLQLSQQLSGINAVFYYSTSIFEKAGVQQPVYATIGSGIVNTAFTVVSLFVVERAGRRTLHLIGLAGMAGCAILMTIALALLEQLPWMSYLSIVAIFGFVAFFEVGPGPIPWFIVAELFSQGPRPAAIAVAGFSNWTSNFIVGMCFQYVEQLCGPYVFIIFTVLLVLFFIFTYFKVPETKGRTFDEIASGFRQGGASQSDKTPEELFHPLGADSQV

[2] = molecular target: Hexose transporter 1 (Plasmodium falciparum) (UniProt O97467); assay: ST_JUDE_LEISH: Cytotoxicity at 2uM final concentration against transgenic Leishmania Mexicana promastigotes LmPfHT that are glucose transport deficient and complemented with the Plasmodium falciparum hexose transporter. Activity is measured by DNA content using SYBR green in vitro
[3] = molecular target: Glucose transporter (Leishmania mexicana) (UniProt O61059); assay: ST_JUDE_LEISH: Cytotoxicity at 2uM final concentration against transgenic Leishmania Mexicana promastigotes LmGT2 that are glucose transport deficient and complemented with the L. Mexicana glucose transporter 2. Activity is measured by DNA content using SYBR green in vitro

Structure (SMILES) | inhibition [1] [%] | inhibition [2] [%] | inhibition [3] [%]
Cc1ccc(C(=O)Cn2nc(-c3ccc(C)c(S(=O)(=O)N4CCCC4)c3)ccc2=O)cc1 | 1.61 | 0.61 | 2.62
O=C(Nc1cccc(-c2ccc(-c3nc4ccccc4[nH]3)cc2)c1)Nc1ccc(F)c(F)c1F | -2.14 | 1.23 | 2.03
COc1cccc(-c2ccc(C(=O)NCC3CCCN(Cc4cccc(C(F)(F)F)c4)C3)s2)c1 (stereo not drawn) | 2.94 | -4.36 | 5.79
O=C(Cc1c[nH]cn1)Nc1ccc(-c2cccc(-c3nc4cc(C(F)(F)F)ccc4[nH]3)c2)cc1 | -0.04 | 0.42 | 1.12
COc1ccc2nc(-c3cc(-c4ccc(NC(=O)C(C)C)cc4)cnc3N)[nH]c2c1 | 20.8 | 40.7 | 12.9
CN1CCCc2ccc(NC(=O)C=Cc3ccc(-c4ccc(F)cc4F)o3)cc2C1 | 0.88 | 0.81 | 2.73
Cc1ccc(Nc2ccnc(Nc3ccc4c(c3)CS(=O)(=O)C4)n2)cc1O | 2.49 | 3.19 | 4.14
CC(=O)Nc1ccc(C(=O)NC2CCN(c3ccnc4cc(Cl)ccc34)CC2)cc1 | 0.22 | 1.09 | 1.09
Cc1cc(=NN=Cc2ccc(F)cc2)c2cc(F)ccc2[nH]1 | 2.6 | 3.14 | -7.33
Cc1cnc(C[S+]([O-])c2nc3cc(C(F)(F)F)ccc3[nH]2)cc1OCc1ccccc1 (stereo not drawn) | 3.56 | 4.95 | 2.76
CC(C)(C)c1ccc(OCCCON2C(=N)N=C(N)NC2(C)C)c(C(C)(C)C)c1 | 1.15 | 0.14 | 1.14
CCN(CC)CCN(Cc1ccc(-c2ccc(C(F)(F)F)cc2)cc1)C(=O)Cn1c(CCc2cccc(F)c2F)nc(=O)c2cccnc21 | 0.41 | 2.07 | 1.66
CCC(Nc1noc(-c2c(-c3ccccc3)noc2C)n1)c1ccccc1 (stereo not drawn) | -1.15 | 2.18 | 1.54
O=C(c1ccccc1)N1CCC(CN2CCOC(c3ccccc3)(c3ccccc3)C2)CC1 | 3.71 | 3.92 | 2.8
CC(C)(C)NCCN(Cc1ccc(-c2ccc(C(F)(F)F)cc2)cc1)C(=O)Cn1c(SCc2ccc(F)cc2)nc(=O)c2c1CCC2 | 0.94 | 1.75 | 1.74
COc1cccc(NC(=O)[C@H](C(C)C)n2c(=O)[nH]c3ccccc3c2=O)c1 | 1.34 | 0.97 | 5.04

Structure (SMILES) | inhibition [1] [%] | inhibition [2] [%] | inhibition [3] [%]
CCOC(=O)c1cnc2c(OC)cc(OC)c(Cl)c2c1Nc1cccc(C)c1C | 0.67 | -0.69 | -6.14
O=C(CCCCCCc1ccccc1)Nc1ccc2nc3c(c(NCc4ccccc4)c2c1)CCCC3 | -0.24 | 1.39 | -2.98
O=C(Nc1cc(C(F)(F)F)cc(C(F)(F)F)c1)NC(CCCN1CCC2(CC1)OCc1ccccc12)c1ccc(Cl)c(Cl)c1 (stereo not drawn) | 3 | 5.93 | -0.66
Cc1ccccc1C1CCN(C2CCC(NC(=O)c3ccc(-c4ccccn4)s3)CC2)CC1 (stereo not drawn) | -4.15 | -2.96 | -1.37
Nc1ccc(-c2nc3cc(Cc4ccc5[nH]c(-c6ccc(N)cc6)nc5c4)ccc3[nH]2)cc1 | 0.06 | -2.2 | -2.11
CC(C)C[C@H](NC(=O)c1cc2cc(OCCN3CCNCC3)ccc2o1)C(=O)NC1CC[C@@H](C)N(C(=O)Nc2ccc(Cl)cc2)CC1=O (stereo partly drawn) | 3.2 | 5.04 | 3.85
Cc1cccc2nc(-c3ccc(-c4ccc(NC(=O)NCc5ccccc5)cc4)s3)[nH]c12 | 3.85 | 4.61 | 1.02
Cc1nc(-c2cccc(C(F)(F)F)c2)n2nc(Nc3ccc(OCCN4CCCC4)cc3)ncc12 | 76 | 53.7 | 9.22
COc1ccc2ncc(F)c(CCN3CC[C@H](NCc4cc(C#N)c5c(c4)OCCO5)[C@H](O)C3)c2c1 | 42.4 | 57.5 | 70.8
CCCCCn1c(Sc2ccc(C#N)c([N+](=O)[O-])c2)nnc1-c1ccccc1 | 8.41 | 9.62 | 4.33
Cc1cc(CNC(c2ccccc2)C2CCC2)cc(C)c1O (stereo not drawn) | 14.2 | 14.3 | 10.1
CC[C@H](C)CNC(=O)c1ccnc(-c2cccc(CN(C)C3CCN(C)CC3)c2)c1 | 1.42 | 2.4 | 2.59
CC(C)(CNC(=O)[C@H]1CCCCN1)c1nc(-c2ccc(Cl)c(O)c2)c(-c2ccncc2)[nH]1 | 5.66 | 4.64 | 6.24
CCCCc1ccc(-c2c(N)nc(N)nc2CC)cc1 | 11.5 | 9.06 | 8.51
CC1(C)NC(N)=NC(=N)N1OCc1cc(Cl)c(Cl)cc1CON1C(=N)N=C(N)NC1(C)C | 3.89 | 2.37 | 0.54
